Where “and” joins values, the source holds several entries; their conditions need not be identical. Identical values can stand only once. In all, about 5,500 compounds went through this assay and about 2,000 (36%) were called active. Not shown: some 18% with an inconclusive outcome. No stated cut-off is given here; in the data, active means normalized growth mostly below about 0.91 (no sharp cut-off); inconclusive means no clear call, values can overlap the other calls; inactive means mostly above about 0.92. The list shows a part of the results.
Assay: chemical genetic growth profiling, strain panel (AID 1159580);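 further: tested at 20 µM; growth read once vehicle control cultures reached saturation at 30 °C; 1 = growth at the plate median or of vehicle wells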
Conditions: S. cerevisiae deletion strains, growth OD

Measured: normalized growth

COc1cc2c(cc1O)CCNC2C (stereo not drawn)
inactive: locus YAL021C, strain ccr4, stronger effect = lower value 1.01 | locus YAL026C, strain drs2, stronger effect = lower value 1 | locus YAL030W, strain snc1, stronger effect = lower value 0.993 | locus YBL061C, strain skt5, stronger effect = lower value 1 | locus YBR009C, strain hhf1, stronger effect = lower value 1 | locus YBR021W, strain FUR4, stronger effect = lower value 1.01 | locus YBR023C, strain chs3, stronger effect = lower value 0.999 | locus YBR171W, strain sec66, stronger effect = lower value 0.982 | locus YBR229C, strain ROT2, stronger effect = lower value 0.993 | locus YBR231C, strain swc5, stronger effect = lower value 0.984 | locus YBR279W, strain paf1, stronger effect = lower value 0.996 | locus YCL011C, strain gbp2, stronger effect = lower value 0.992 | locus YCL016C, strain dcc1, stronger effect = lower value 1.01 | locus YCL029C, strain bik1, stronger effect = lower value 0.968 | locus YCL061C, strain MRC1, stronger effect = lower value 0.989 | locus YCL069W, strain vba3, stronger effect = lower value 0.996 | locus YCR088W, strain abp1, stronger effect = lower value 0.975 | locus YDL005C, strain med2, stronger effect = lower value 0.978 | locus YDL035C, strain GPR1, stronger effect = lower value 1.03 | locus YDL040C, strain nat1, stronger effect = lower value 0.991 | locus YDL074C, strain BRE1, stronger effect = lower value 1 | locus YDL101C, strain DUN1, stronger effect = lower value 0.989 | locus YDL134C, strain PPH21, stronger effect = lower value 1 | locus YDL185W, strain tfp1, stronger effect = lower value 0.981 | locus YDL192W, strain arf1, stronger effect = lower value 0.976 | locus YDR001C, strain nth1, stronger effect = lower value 0.999 | locus YDR069C, strain doa4, stronger effect = lower value 0.975 | locus YDR101C, strain arx1, stronger effect = lower value 0.963 | locus YDR137W, strain rgp1, stronger effect = lower value 0.99 | locus YDR150W, strain NUM1, stronger effect = lower value 0.996 | locus YDR159W, strain sac3, stronger effect = lower value 1.01 | locus YDR162C, strain NBP2, stronger effect = lower value 1.01 | locus YDR195W, strain ref2 0.94 | locus YDR297W, strain sur2, stronger effect = lower value 0.993 | locus YDR318W, strain mcm21, stronger effect = lower value 0.982 | locus YDR334W, strain swr1, stronger effect = lower value 0.99 | locus YDR335W, strain msn5, stronger effect = lower value 0.983 | locus YDR388W, stronger effect = lower value 0.98 | locus YDR392W, strain spt3, stronger effect = lower value 1.03 | locus YDR502C, strain sam2, stronger effect = lower value 0.982 | locus YEL003W, strain gim4, stronger effect = lower value 0.999 | locus YEL037C, strain rad23, stronger effect = lower value 1 | locus YEL061C, strain CIN8 (second series), stronger effect = lower value 0.99 | locus YEL061C, strain CIN8, stronger effect = lower value 0.996 | locus YER015W, strain faa2, stronger effect = lower value 0.995 | locus YER016W, strain bim1, stronger effect = lower value 1.01 | locus YER110C, stronger effect = lower value 0.965 | locus YER111C, strain swi4, stronger effect = lower value 0.975 | locus YER155C, strain BEM2 (second series), stronger effect = lower value 0.94 | locus YER155C, strain BEM2, stronger effect = lower value 0.98 | locus YER167W, strain BCK2, stronger effect = lower value 1.01 | locus YFR010W, strain ubp6, stronger effect = lower value 0.978 | locus YGL078C, strain dbp3, stronger effect = lower value 0.984 | locus YGL086W, strain mad1, stronger effect = lower value 0.968 | locus YGL167C, strain pmr1, stronger effect = lower value 0.993 | locus YGL173C, strain kem1, stronger effect = lower value 1 | locus YGL227W, strain vid30, stronger effect = lower value 0.993 | locus YGL240W, strain doc1, stronger effect = lower value 0.971 | locus YGL248W, strain PDE1, stronger effect = lower value 0.988 | locus YGL253W, strain hxk2, stronger effect = lower value 1 | locus YGR135W, strain pre9, stronger effect = lower value 0.977 | locus YGR252W, strain gcn5, stronger effect = lower value 0.983 | locus YHR013C, strain ard1, stronger effect = lower value 0.99 | locus YHR027C, strain rpn1, stronger effect = lower value 1 | locus YHR030C, strain SLT2, stronger effect = lower value 0.993 and 1.05 | locus YHR079C, strain IRE1 (second series), stronger effect = lower value 0.979 | locus YHR079C, strain IRE1, stronger effect = lower value 1.05 | locus YHR094C, strain hxt1, stronger effect = lower value 0.971 | locus YHR129C, strain ARP1, stronger effect = lower value 0.992 | locus YHR142W, strain chs7, stronger effect = lower value 1.01 | locus YHR200W, strain rpn10, stronger effect = lower value 1 | locus YIL066C, strain RNR3, stronger effect = lower value 1.01 | locus YIL073C, strain SPO22, stronger effect = lower value 0.963 | locus YIL125W, strain kgd1, stronger effect = lower value 0.981 | locus YIR030C, strain dcg1, stronger effect = lower value 0.978 | locus YJL092W, strain hpr5, stronger effect = lower value 0.991 | locus YJL095W, strain BCK1 (second series), stronger effect = lower value 0.978 | locus YJL095W, strain BCK1, stronger effect = lower value 0.984 and 1.01 | locus YJL115W, strain asf1, stronger effect = lower value 0.988 | locus YJL129C, strain trk1, stronger effect = lower value 0.99 | locus YJL134W, strain LCB3, stronger effect = lower value 0.995 | locus YJL154C, strain vps35, stronger effect = lower value 0.994 | locus YJL164C, strain tpk1, stronger effect = lower value 1 | locus YJL166W, strain qcr8, stronger effect = lower value 0.987 | locus YJL168C, strain set2, stronger effect = lower value 0.973 | locus YJL187C, strain SWE1 (second series), stronger effect = lower value 0.992 | locus YJR043C, strain POL32, stronger effect = lower value 1.05 | locus YJR066W, strain TOR1, stronger effect = lower value 0.982 | locus YKL009W, strain mrt4, stronger effect = lower value 0.961 | locus YKL068W, stronger effect = lower value 0.987 | locus YKL085W, strain MDH1 (second series), stronger effect = lower value 0.982 | locus YKL085W, strain MDH1, stronger effect = lower value 0.982 | locus YKL160W, strain elf1, stronger effect = lower value 0.994 | locus YKR001C, strain vps1, stronger effect = lower value 0.958 | locus YKR026C, strain gcn3, stronger effect = lower value 0.989 | locus YKR091W, strain srl3, stronger effect = lower value 0.991 | locus YLL001W, strain dnm1, stronger effect = lower value 0.982 | locus YLL026W, stronger effect = lower value 0.987 | locus YLL041C, strain sdh2, stronger effect = lower value 0.992 | locus YLR027C, strain aat2, stronger effect = lower value 0.98 | locus YLR039C, strain RIC1, stronger effect = lower value 1.02 | locus YLR058C, strain SHM2, stronger effect = lower value 0.995 | locus YLR102C, strain apc9, stronger effect = lower value 0.974 | locus YLR113W, strain HOG1, stronger effect = lower value 0.977 | locus YLR221C, strain rsa3, stronger effect = lower value 0.996 | locus YLR258W, strain gsy2, stronger effect = lower value 0.998 | locus YLR262C, strain YPT6 (second series), stronger effect = lower value 0.994 | locus YLR262C, strain YPT6, stronger effect = lower value 1.05 | locus YLR268W, strain sec22, stronger effect = lower value 0.965 | locus YLR320W, strain mms22, stronger effect = lower value 0.994 | locus YLR330W, strain CHS5, stronger effect = lower value 1 | locus YLR342W, strain FKS1 (second series), stronger effect = lower value 1.03 | locus YLR342W, strain FKS1, stronger effect = lower value 0.987 | locus YLR357W, strain rsc2, stronger effect = lower value 0.979 | locus YLR370C, strain arc18, stronger effect = lower value 0.988 | locus YLR371W, strain rom2, stronger effect = lower value 0.967 | locus YLR384C, strain iki3, stronger effect = lower value 0.985 | locus YLR418C, strain cdc73, stronger effect = lower value 0.973 | locus YML016C, strain PPZ1, stronger effect = lower value 0.991 | locus YML032C, strain rad52, stronger effect = lower value 0.99 | locus YML120C, strain ndi1, stronger effect = lower value 0.991 | locus YML124C, strain tub3, stronger effect = lower value 0.984 | locus YMR058W, strain fet3, stronger effect = lower value 0.991 | locus YMR078C, strain ctf18, stronger effect = lower value 0.977 | locus YMR125W, strain sto1, stronger effect = lower value 1 | locus YMR129W, stronger effect = lower value 0.996 | locus YMR205C, strain PFK2, stronger effect = lower value 0.991 | locus YMR223W, strain ubp8, stronger effect = lower value 0.985 | locus YMR231W, strain pep5, stronger effect = lower value 0.984 | locus YMR307W, strain GAS1, stronger effect = lower value 1.08 | locus YNL067W, strain RPL9B, stronger effect = lower value 0.988 | locus YNL071W, strain lat1, stronger effect = lower value 0.988 | locus YNL128W, strain TEP1, stronger effect = lower value 0.992 | locus YNL153C, strain GIM3, stronger effect = lower value 0.988 | locus YNL183C, strain NPR1, stronger effect = lower value 0.974 | locus YNL209W, strain ssb2, stronger effect = lower value 0.997 | locus YNL233W, strain BNI4, stronger effect = lower value 0.982 | locus YNL248C, strain rpa49, stronger effect = lower value 0.997 | locus YNL250W, strain rad50, stronger effect = lower value 0.99 | locus YNL271C, strain bni1, stronger effect = lower value 0.975 | locus YNL298W, strain CLA4, stronger effect = lower value 0.989 | locus YNL307C, strain MCK1, stronger effect = lower value 0.969 | locus YNL322C, strain KRE1 (second series), stronger effect = lower value 0.98 | locus YNR049C, strain mso1, stronger effect = lower value 0.987 | locus YNR052C, strain pop2, stronger effect = lower value 0.973 | locus YOL012C, strain htz1 0.945 | locus YOL147C, strain pex11, stronger effect = lower value 0.979 | locus YOR001W, strain rrp6, stronger effect = lower value 0.958 | locus YOR061W, strain CKA2, stronger effect = lower value 0.997 | locus YOR069W, strain VPS5, stronger effect = lower value 0.987 | locus YOR070C, strain gyp1, stronger effect = lower value 0.999 | locus YOR080W, strain dia2, stronger effect = lower value 0.987 | locus YOR083W, strain WHI5, stronger effect = lower value 0.988 | locus YOR106W, strain vam3, stronger effect = lower value 0.989 | locus YOR136W, strain idh2, stronger effect = lower value 0.964 | locus YOR144C, strain elg1, stronger effect = lower value 0.983 | locus YOR184W, strain ser1, stronger effect = lower value 0.988 | locus YOR231W, strain MKK1, stronger effect = lower value 1 | locus YOR265W, strain rbl2, stronger effect = lower value 0.984 | locus YOR270C, strain vph1, stronger effect = lower value 1.02 | locus YOR290C, strain snf2, stronger effect = lower value 0.999 | locus YOR316C, strain cot1, stronger effect = lower value 0.981 | locus YPL051W, strain arl3, stronger effect = lower value 0.985 | locus YPL055C, strain LGE1, stronger effect = lower value 1 | locus YPL078C, strain atp4, stronger effect = lower value 0.989 | locus YPL106C, strain sse1, stronger effect = lower value 0.991 | locus YPL240C, strain hsp82, stronger effect = lower value 1 | locus YPL256C, strain CLN2, stronger effect = lower value 1.06 | locus YPR119W, strain clb2, stronger effect = lower value 0.978 | locus YPR141C, strain kar3, stronger effect = lower value 0.968 | locus YPR163C, strain tif3, stronger effect = lower value 0.979 | locus YPR167C, strain met16, stronger effect = lower value 0.974 | strain wtn01, stronger effect = lower value 0.952

Reference: PubChem BioAssay AID1159580 (chemical genetic matrix, 2015)
